# According to PMC4336329 (PLoS ONE, 2015):
# Screen size: about 310,000 compounds; about 14,000 (4.5%) showed an effect of 50% or more. The effect is printed as a negative number. This excerpt belongs to a sample that is enriched for strong results.
# Target: human ether-à-go-go-related gene (hERG) potassium channel (human, UniProt Q12809)
# Assay: primary screen, population patch clamp on CHO cells stably expressing hERG; higher = less effect of the substance
# 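Note: peak tail current of the secondary pulse compared with the same well before compound.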
# human ether-à-go-go-related gene (hERG) potassium channel, sequence (Q12809 whole entry, looked up): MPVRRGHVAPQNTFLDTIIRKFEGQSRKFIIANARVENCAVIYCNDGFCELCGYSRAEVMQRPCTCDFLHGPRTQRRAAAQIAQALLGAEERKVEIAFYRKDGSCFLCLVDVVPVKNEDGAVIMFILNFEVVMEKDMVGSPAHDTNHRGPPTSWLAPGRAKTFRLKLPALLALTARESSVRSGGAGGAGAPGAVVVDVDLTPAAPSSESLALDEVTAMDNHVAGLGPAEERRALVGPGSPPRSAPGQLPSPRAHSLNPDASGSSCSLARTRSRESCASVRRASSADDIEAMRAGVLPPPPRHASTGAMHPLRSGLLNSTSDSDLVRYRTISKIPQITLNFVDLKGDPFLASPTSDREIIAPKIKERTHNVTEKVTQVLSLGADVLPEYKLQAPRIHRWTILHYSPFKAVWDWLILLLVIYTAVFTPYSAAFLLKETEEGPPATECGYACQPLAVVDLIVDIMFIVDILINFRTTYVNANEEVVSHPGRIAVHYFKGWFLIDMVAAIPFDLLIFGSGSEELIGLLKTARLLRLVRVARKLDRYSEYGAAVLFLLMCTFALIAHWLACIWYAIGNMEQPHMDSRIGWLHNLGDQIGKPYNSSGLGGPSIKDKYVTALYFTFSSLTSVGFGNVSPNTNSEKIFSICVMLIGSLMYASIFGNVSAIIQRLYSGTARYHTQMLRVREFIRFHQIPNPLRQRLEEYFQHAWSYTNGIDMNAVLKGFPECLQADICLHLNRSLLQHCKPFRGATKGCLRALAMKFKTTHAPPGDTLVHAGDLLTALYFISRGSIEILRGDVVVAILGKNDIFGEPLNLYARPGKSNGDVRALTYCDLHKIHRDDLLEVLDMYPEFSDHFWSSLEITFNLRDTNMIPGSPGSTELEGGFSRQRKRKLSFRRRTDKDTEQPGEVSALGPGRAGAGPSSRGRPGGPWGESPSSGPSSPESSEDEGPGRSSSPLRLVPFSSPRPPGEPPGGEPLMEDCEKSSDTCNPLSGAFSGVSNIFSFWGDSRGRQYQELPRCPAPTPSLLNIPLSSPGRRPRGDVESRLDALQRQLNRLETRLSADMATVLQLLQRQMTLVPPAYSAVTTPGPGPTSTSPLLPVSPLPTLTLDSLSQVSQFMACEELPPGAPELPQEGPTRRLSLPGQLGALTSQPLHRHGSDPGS
row,Structure (SMILES),"hERG current change (%, negative = inhibition) at 10uM"
1,CCCCCCc1cc2cc(C(=O)NC)c(=N)oc2cc1O,-7.38%
2,C#Cc1ccc([C@@H]2C=C(C(=O)NC3CC3)O[C@H](OCc3ccc(CO)cc3)C2)cc1,-3.96%
3,O=C(O)c1ccccc1C(=O)NCCCCCCNC(=O)c1ccccc1C(=O)O,7.63%
4,Cc1sc2ncnc(NCCCn3ccnc3)c2c1C,-46.1%
5,Cc1ccc(C(=O)c2c3ccc(C(F)(F)F)cc3[n+]([O-])n2CCCC(N)=O)cc1,-62.9%
6,O=C(NC1CCCc2c1cnn2-c1ccccc1F)c1ccccn1 (centres unmarked),5.09%
7,COc1ccc(NC(=O)CN2CCC(C)CC2)cc1,-4.51%
8,COC(=O)c1ccc(/C=N/OCC(=O)NCc2ccc(F)cc2)cc1,17.9%
9,O=C(NCc1ccc2c(c1)OCO2)C1CC(=O)N(C2CCCCCC2)C1 (centres unmarked),-11.3%
10,Brc1ccccc1CN1CCN(Cc2c[nH]c3ccccc23)CC1.O=C(O)C(=O)O,-20.1%
11,O=C(CSc1ncn(-c2ccccc2)n1)c1cccs1,-3.5%
12,CC1(C)CC(=O)C(C=NCCN2CCN(C3CC(=O)N(c4ccc(Cl)c(Cl)c4)C3=O)CC2)=C(O)C1 (centres unmarked),-50.2%
13,Cc1cc(-c2nn3c(C)nnc3s2)ccc1NC(=O)C(C)(C)C,10.7%
14,Cc1cc(Cl)ccc1OCC(=O)N1C(C)CCCC1C (centres unmarked),-6.46%
15,Brc1ccc(CNCc2cccs2)cc1,-55.1%
16,COc1cc(/C=C/c2noc(-c3ccccc3O)n2)cc(OC)c1OC,9.26%
17,COCCCn1c(SCC(=O)OC2CCCCC2)nnc1-c1ccco1,-56%
18,CCCn1c(CN2CCN(C(=O)c3ccco3)CC2)nc2c1c(=O)n(C)c(=O)n2C,-10.3%
19,CC(C)N(Cc1ccccc1)C(=S)Nc1ccc(OC(F)F)cc1,-56.7%
20,CCOc1ccccc1OCCN1CCCC1,9.51%
21,O=c1cc(-c2ccccc2)[nH]n2cnnc12,12.6%
22,Cc1ccc(S(=O)(=O)NCCC(=O)NCC(c2ccc(F)cc2)N2CCOCC2)cc1 (centres unmarked),-5.84%

row,Structure (SMILES),"hERG current change (%, negative = inhibition) at 10uM"
1,CCCCCCCCCCOC(=O)Cn1c(COc2ccccc2OC)[n+](C)c2ccccc21.[Cl-],-77.3%
2,COc1ccc(C(=O)N=C2SC3CS(=O)(=O)CC3N2c2ccccc2)cc1OC (centres unmarked),11%
3,O=C(COc1ccc(Br)cc1)N1CCN(c2ccc([N+](=O)[O-])c(N3CCCCC3)c2)CC1,-14.1%
4,Cc1ccc(/C=N/N2CCN(Cc3ccccc3)CC2)s1,-15.7%
5,O=C(CCN1CCN(C/C=C/c2ccccc2)CC1)Nc1ccccc1,-74.9%
6,COc1cccc(NC(=O)C(Sc2nc3ccccc3c(=O)n2CC(C)C)c2ccccc2)c1 (centres unmarked),11.8%
7,CCCn1c(C(Cc2ccccc2)NC(=O)COC)nc2ccccc21 (centres unmarked),2.2%
8,COc1ccccc1C(=O)NCC(=O)N=Nc1c(O)n(C(C)C)c2ccccc12,-7.32%
9,CN(CCC1CCOCC1)C(=O)C1CCC(=O)N(CCc2ccccc2)C1 (centres unmarked),-15.1%
10,CCC(C(=O)Nc1ccc(C)cc1)c1ccccc1 (centres unmarked),19.1%
11,CN1CCN(NC(=O)c2cc(S(=O)(=O)Nc3ccc(Cl)cc3)ccc2Cl)CC1.Cl,5.84%
12,Cc1ccc(NC(=O)CN2CCCC2)cc1.Cl,19.1%
13,COc1ccc(N(CC(=O)Nc2ccc(C)cn2)S(=O)(=O)c2c(C)noc2C)cc1,-24.8%
14,COc1ccc(C2=Nn3c(nnc3-c3ccccn3)SC2)cc1OC,-34.3%
15,CC(C)C1N=C2c3ccccc3N=C(SCC#N)N2C1=O (centres unmarked),5.14%
16,CCCCOc1[nH]c2nc(-c3ccco3)n(Cc3ccco3)c(=N)c2c1C#N,-69.1%
17,COC(=O)c1c(NC(=S)Nc2ccc(F)cc2[N+](=O)[O-])sc2c1CCCCC2,4.46%
18,CCOc1ccccc1N(C)S(=O)(=O)c1ccc2c(c1)CC(C)N2C(=O)C1CC1 (centres unmarked),9.49%
19,CCc1ccc(CNCCc2c[nH]c3ccccc23)cc1.O=C(O)C(=O)O,-40.9%
20,COc1ccc(C(=O)NC(C)c2ccncc2)cc1S(=O)(=O)N(C)Cc1ccccc1 (centres unmarked),-61%
21,O=[N+]([O-])c1ccc(OCC(O)CNCCNc2nccc(C(F)(F)F)n2)cc1 (centres unmarked),-79.2%
22,C=CCn1c(SCC(=O)N2CCc3ccccc3C2)nc2sc(CC)cc2c1=O,-34.5%

row,Structure (SMILES),"hERG current change (%, negative = inhibition) at 10uM"
1,Nc1scn[n+]1Cc1cccc2cccnc12.[Br-],-11.1%
2,CCCCOc1ccc(CSC(=N)N)cc1Cl.Cl,-21.9%
3,CCn1c(=O)c(C(=O)NCCCc2ccccc2)c(O)c2ccccc21,8.18%
4,COc1cc(NS(=O)(=O)c2ccc(NC(=O)C3CCCO3)cc2)nc(OC)n1 (centres unmarked),6.87%
5,CC(C)c1nc2sc3c(c2c(=O)n1N)CC(C)(C)OC3,8.71%
6,Cc1nc(/N=C(\N)NC(=O)NC2CCCCC2)nc2ccccc12,-21%
7,N#Cc1ccc(CSc2nnc(NC(=O)c3ccc(=O)[nH]c3)s2)cc1,3.51%
8,O=C(C1=C(O)C(=O)N(CCN2CCOCC2)C1c1ccccc1)c1cccs1 (centres unmarked),-2.27%
9,O=C(O)CCc1ccc(-c2ccc(F)cc2)n1NC(=O)c1ccco1,8.01%
10,Cn1c(=O)n(Cc2ccco2)c(=N)c2c3c(sc21)CCC3,-64.8%
11,Cn1c(N/N=C/c2c[nH]c3ccccc23)nc2ccccc21,-46.7%
12,COc1ccc(CN2CCC(C(=O)Nc3ccc(Oc4cccnc4)cc3)CC2)c(C)c1C,-36.8%
13,Cc1ccc(NC(=O)C2CCCC2)cc1Cl,-2.92%
14,COc1ccc(C)cc1Nc1n[n+](-c2ccccc2)c(-c2ccc(C(=O)O)cc2)s1.[Cl-],18%
15,Cc1nn(C(C)C(=O)NCc2ccccc2F)c(=O)c2nn(-c3ccccc3)c(C)c12 (centres unmarked),13.8%
16,CCN(CC)C(=O)CSc1nnc(-c2ccncc2)n1N,13.4%
17,CCN1CCN(c2ccc(S(=O)(=O)N3CCCCC3)cc2NC(=O)Cc2ccccc2)CC1,-33.5%
18,COc1ccc(Cl)cc1NC(=O)c1nnn(CC(=O)Nc2ccc(OC)c(OC)c2)c1N,15.1%
19,CCc1ccc(CNC(=O)c2ccc(NC(=O)C3=CSCCO3)cc2)cc1,-23%
20,CC(=O)Nc1ccc(S(=O)(=O)NNC(=O)c2cccc(Cl)c2)cc1,8.3%
21,O=C(CSc1ccccn1)N1CCN(c2ncc(C(F)(F)F)cc2Cl)CC1,-63.9%
22,O=C(CSc1ccc2nnc(-c3cccnc3)n2n1)NCc1ccco1,-44.3%

row,Structure (SMILES),"hERG current change (%, negative = inhibition) at 10uM"
1,Cc1ccc(-n2nc3c(c2NC(=O)c2ccc(OC(C)C)cc2)CS(=O)C3)cc1 (centres unmarked),-12.8%
2,CC(C)(C)N=C1NN=C(c2cc3ccccc3o2)CS1,-9.99%
3,CN1CCC(=NNC(=O)COc2ccc(Cl)cc2)CC1,17.4%
4,FC(F)(F)c1cccc(Nc2nc(N3CCOCC3)nc(N3CCOCC3)n2)c1,15.6%
5,Cc1ccc(OCCCCCCN2CCNCC2)cc1.O=C(O)C(=O)O,-11.6%
6,O=S(=O)(Nc1ccc(-c2ccc3nncn3n2)cc1)c1cccs1,15.4%
7,COC1CCCN(Cc2cn(C)nc2-c2ccc(Oc3ccccc3)cc2)C1 (centres unmarked),-40.7%
8,Oc1cccc(C2c3[nH]c4ccccc4c3CCN2Cc2ccc3c(c2)CCO3)c1 (centres unmarked),9.6%
9,Cc1cc(OCC(=O)Nc2ccc(CN3CCOCC3)cc2)ccc1Cl,-51.8%
10,COc1ccc(CNC(=O)C2CCN(C(=O)Cc3ccccc3)CC2)cc1,-13.5%
11,CCOCCn1c(SCc2ccc(C)cc2)nc2c1c(=O)[nH]c(=O)n2C,14.5%
12,Cc1ccc(C(=O)CN(C(=O)c2ccc(Cl)cc2)N2C(=O)CCC2=O)cc1,-50.7%
13,Cc1cc(C)n(CCCNC(=O)C2CCC(=O)N(CCc3ccc(Cl)cc3)C2)n1 (centres unmarked),-54.7%
14,O=C(CN1CCOCC1)NN=C(c1ccccc1)c1ccccc1,20.8%
15,COc1ccccc1N1CCN(C(=O)CCC(=O)N2CCN(c3ccc(F)cc3)CC2)CC1,-17%
16,CN1CCN(CC(=O)Nc2ccc([N+](=O)[O-])cc2Br)CC1,-70.9%
17,COCC1CCCN(C(=O)c2ccc3oc(Cc4ccc(Cl)cc4)nc3c2)C1 (centres unmarked),-24.7%
18,C#CCN(C(=O)c1ccc(OC)c(OC2CCN(C(C)C)CC2)c1)C1CCCCC1,-46.4%
19,O=C(CN1CC[n+]2c(-c3cccs3)csc21)c1ccc(Br)cc1.[Br-],-45.9%
20,COc1ccc(-c2oc(=O)c3cc(OC)c(OC)cc3c2C(F)(F)F)cc1,23.7%
